{"source": "PubChem BioAssay (NCATS)", "note": "Records with an inconclusive call do not appear. Unmarked numbers belong to inactive results. Calls of active or inactive are those of the source. Calls come from the whole dose curve; as a rule, active = well fitted inhibition curve with a large enough effect; inconclusive = small, poorly fitted or top-dose-only effect; inactive = flat fitted curve, though single readings scatter. Residues, ends and D or L forms follow the SMILES beside them. *: point of attachment. Cbz = O=C(OCc1ccccc1)*"}
{"test": "qHTS to identify inhibitors of the type 1 interferon - major histocompatibility complex class I in skeletal muscle: primary screen against the NCATS LOPAC collection (AID 1347405);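 note: lytic HiBiT luminescence reporting HLA-B protein level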; note: potency is the fitted concentration of half-maximal effect; for activity change, negative = inhibition: % is set by controls: 0 for no effect and ±100 for the full control effect", "conditions": "iHSKM muscle cells, IFN-b-induced MHC-I HiBiT luminescence, 24 h; series mostly up to 45.9 µM; activity change, negative = inhibition: at the top concentration", "text": "Assay Submitter (PI): Travis B. Kinder Ph.D. & James Inglese Ph.D.\nAssay Development and Screening Technology Laboratory (ADST)\nNational Center for Advancing Translational Sciences (NCATS), Rockville, MD\nNational Institute of Health (NIH), Bethesda, Maryland\nIdiopathic inflammatory myopathies, collectively referred to as myositis, are a group of rare autoimmune diseases characterized by skeletal muscle inflammation, weakness, and usually accompanied by systemic pathologies of the skin, lungs, or vasculature. Current immunosuppressive therapies and glucocorticoids are often not curative and are accompanied by harsh side effects, especially in children with juvenile myositis. We initiated a drug repurposing and development program to identify more targeted, less toxic therapeutics to treat myositis. Although its cause is not known, muscle from a subset of patients have an abundance of the inflammatory type 1 interferon (IFN) and a down-stream product major histocompatibility complex class I (MHC class I), which are both thought to contribute to damage and weakness. We conducted quantitative high throughput screening on 6,576 compounds (4,679 unique) through a series of cell-based assays to identify those that inhibit the IFN-stimulated expression of MHC class I in muscle precursor cells (myoblasts). The compound identification and evaluation strategy utilized a primary screen with reporter-tagged MHC class I in genome-engineered myoblasts, ATP content counter screen for viability, HLA-ABC immunofluorescence secondary screen, and HLA-B RT-qPCR tertiary screen.\nThe primary screen utilized CRISPR/Cas9 genome-engineering of immortalized human myoblasts, C25cl48, where a pro-luminescent reporter HiBit was fused to the C-terminus of endogenous MHC class I allele HLA-B*08:01 (HLA-B HiBit myoblasts). HiBit is an 11 amino acid fragment of NanoLuc luminescent reporter (Promega Corporation), and when complexed to the larger LgBit fragment, the reconstituted enzyme produces light in the presence of furimazine substrate (Schwinn et al., 2018). Briefly, HLA-B HiBit myoblasts were plated into 1536-well plates, treated with 4.0 ng/ml human IFN-beta and 1,280 compounds from the Library of Pharmacologically Active Compounds 1280 library (LOPAC1280, Sigma Aldrich) in a 7-point, 1:4.3 titration with a high final concentration of 46 uM. After 24 hrs of treatment, cells were assayed by Nano-Glo HiBiT Lytic Detection System (Promega) and luminescence measured by a ViewLux 1430 Ultra HTS (Perkin Elmer).\nSchwinn MK, Machleidt T, Zimmerman K, Eggers CT, Dixon AS, Hurst R, Hall MP, Encell LP, Binkowski BF, Wood K V. 2018. CRISPR-Mediated Tagging of Endogenous Proteins with a Luminescent Peptide. ACS Chem Biol 13:467-474. doi:10.1021/acschembio.7b00549\nPROTOCOL TABLE (as described by Inglese et al., 2007)\nSEQUENCE No. (e.g., 1, 2, 3, etc.); […] (e.g., Cells, Incubation, Reagent, etc.); VALUE; DESCRIPTION\n1a; Cells; 5 uL; Use a Multidrop Combi (Thermo Scientific) to seed 350 cells/well into nine Greiner 1536 well white/solid bottom, high base, TC plates in 5 ul/well of iHSKM growth medium (GM) without dexamethasone into columns 1+2. Add metal lids with gas-exchange holes\n1b; Cells; 5 uL; Use a Multidrop Combi (Thermo Scientific) to seed 350 cells/well into nine Greiner 1536 well white/solid bottom, high base, TC plates in 5 ul/well of iHSKM GM without dexamethasone + 4 ng/ml IFN-b into columns 3 - 48. Add metal lids with gas-exchange holes\n2; Incubate; 1 hr; Incubate at 37 C, 5% CO2, 95% RH\n3; Compounds; 23 nl; Use Pin Tool (Wako) to transfer DMSO control, ruxolitinib IFN-b inhibitor control [High Concentration = 80 uM final, 16-pt, 1:2 in duplicate], and library compounds in DMSO\n4; Incubate; 24 hrs; Incubate at 37 C, 5% CO2, 95% RH\n5; Dispense; 2.5 ul; Use BioRAPTR FRD (Beckman Coulter) to add HiBit lytic reagent\n6; Incubate; 10 min; Incubate in the dark at ambient temperature for lysis\n[…]", "units": {"activity change, negative = inhibition": "%"}}
{"smiles": "CN1CCN(c2nc3cc(C(F)(F)F)ccc3n3cccc23)CC1", "activity change, negative = inhibition": -39}
{"smiles": "CCC(=O)N1CCN(C(=O)c2ccccc2)CC1", "activity change, negative = inhibition": -12.4}
{"smiles": "CCCCS(=N)(=O)CC[C@H](N)C(=O)O", "note": "(stereo not given in full)", "activity change, negative = inhibition": -1.48}
{"smiles": "Nc1ccc(-c2nc3ccc(-c4nc5ccc(N)cc5[nH]4)cc3[nH]2)cc1", "activity change, negative = inhibition": -3.39}
{"smiles": "N=C(N)SCCc1cnc[nH]1", "activity change, negative = inhibition": -14.6}
{"smiles": "CCCCCCC(=O)OC1CC(C)(C)NC(C)(C)C1", "activity change, negative = inhibition": -22}
{"smiles": "N[C@@H](CCCC(=O)O)C(=O)O", "activity change, negative = inhibition": -4.22}
{"smiles": "N#Cc1cc2nc(O)c(O)nc2cc1[N+](=O)[O-]", "activity change, negative = inhibition": -5.3}
{"smiles": "CC1CCN=C(N)S1", "note": "(stereo not given)", "activity change, negative = inhibition": -1.2}
{"smiles": "Nc1ncnc2c1nc(Sc1ccc(Cl)cc1)n2[C@H]1OC2COP(=O)(O)O[C@@H]2C1O", "note": "(stereo not given in full)", "activity change, negative = inhibition": 1.54}
{"smiles": "O=C1Cc2c([nH]c3ccc(Br)cc23)-c2ccccc2N1", "Potency": "12.6 µM (active)"}
{"smiles": "C#CC(N)CCC(=O)O", "note": "(stereo not given)", "activity change, negative = inhibition": -10.7}
{"smiles": "NC1(C(=O)O)CCCCC1", "activity change, negative = inhibition": -1.2}
{"smiles": "CCn1c(=O)[nH]c2cc(Cl)c(Cl)cc21", "Potency": "3.16 µM (active)"}
{"smiles": "C=CCN1CCc2c(cc(O)c(O)c2Cl)C(c2ccccc2)C1", "note": "(stereo not given)", "activity change, negative = inhibition": -17.7}
{"smiles": "CN1CCCC1CCOC(C)(c1ccccc1)c1ccc(Cl)cc1", "note": "(stereo not given)", "activity change, negative = inhibition": -18.1}
{"smiles": "NC(=O)c1cc[n+](CC2=C(C(=O)O)N3C(=O)[C@@H](NC(=O)[C@@H](c4ccccc4)S(=O)(=O)[O-])[C@H]3SC2)cc1", "activity change, negative = inhibition": -10.8}
{"smiles": "O=c1[nH]c(=O)c2nc3ccccc3nc2[nH]1", "activity change, negative = inhibition": 0.92}
{"smiles": "O=C(O)[C@H]1NCCC[C@H]1C(=O)O", "activity change, negative = inhibition": -4.2}
{"smiles": "Cc1nc(N=Nc2cc(S(=O)(=O)O)c3cc([N+](=O)[O-])cc(S(=O)(=O)O)c3c2)c(COP(=O)(O)O)c(C=O)c1O", "Potency": "15.8 µM (active)"}
{"smiles": "CCCCCCCCCC[Si](C)(C)CCC(=O)NC(Cc1ccc(C)cc1)c1ccccc1", "note": "(stereo not given)", "activity change, negative = inhibition": -4}
{"smiles": "CCCC(=O)NCCc1c2n(c3ccc(OC)cc13)CCCc1ccccc1-2", "activity change, negative = inhibition": -12.5}
{"smiles": "Cc1nc(N=Nc2ccc(S(=O)(=O)O)cc2S(=O)(=O)O)c(COP(=O)(O)O)c(C=O)c1O", "activity change, negative = inhibition": -18}
{"smiles": "CC(=O)C(C)=O", "activity change, negative = inhibition": -3.14}
{"smiles": "NC1CONC1=O", "note": "(stereo not given)", "activity change, negative = inhibition": -4.41}
{"smiles": "N=C(N)c1ccc(N)cc1", "activity change, negative = inhibition": -7.56}
{"smiles": "C[C@H]1CC2C3CCC4=CC(=O)C=C[C@]4(C)[C@@]3(Cl)[C@@H](O)C[C@]2(C)[C@@]1(O)C(=O)CO", "note": "(stereo not given in full)", "activity change, negative = inhibition": -19.8}
{"smiles": "O=[N+]([O-])c1cccc2c(Br)[nH]nc12", "activity change, negative = inhibition": -14}
{"smiles": "COc1ccc(CCN(C)CCc2ccc(OC)c(OC)c2)cc1OC", "activity change, negative = inhibition": -10.9}
{"smiles": "CCCn1c(=O)c2c(ncn2C)n(CCC)c1=O", "activity change, negative = inhibition": -18}
{"smiles": "CC(C)[C@H](NC(=O)OCc1ccccc1)C(=O)N[C@H](C=O)Cc1ccccc1", "note": "(Cbz-Val-Phe-aldehyde)", "activity change, negative = inhibition": 21.2}
{"smiles": "O=C(O)C1CN(CCCP(=O)(O)O)CCN1", "note": "(stereo not given)", "activity change, negative = inhibition": -12.5}
{"smiles": "CN[C@H](CC(=O)O)C(=O)O", "activity change, negative = inhibition": 4.6}
{"smiles": "COc1ccc2c(c1)CCC1C2CC[C@@]2(C)C1CC[C@@H]2NCCCCCCN1C(=O)C=CC1=O", "note": "(stereo not given in full)", "activity change, negative = inhibition": -5.86}
{"smiles": "N[C@@H](CS(=O)O)C(=O)O", "activity change, negative = inhibition": 6.33}
{"smiles": "Cn1cc(C(=O)OCC2CCN(CCNS(C)(=O)=O)CC2)c2ccccc21", "activity change, negative = inhibition": -0.179}
{"smiles": "CC(/C=C/c1cccc(Oc2ccc(F)cc2)c1)N(O)C(N)=O", "note": "(stereo not given)", "activity change, negative = inhibition": -18.3}
{"smiles": "COc1ccccc1N1CCN(CCCCNC(=O)c2ccc3ccccc3c2)CC1", "activity change, negative = inhibition": -19.6}
{"smiles": "Cn1ccnc1", "activity change, negative = inhibition": 9.62}
{"smiles": "O=C(O)c1cc(=O)cc(C(=O)O)[nH]1", "activity change, negative = inhibition": 7.38}
